Screens from PubChem.
CHX counter = counter-screen for Shiga toxin inhibitors: cycloheximide protein synthesis inhibition; cell reporter, cycloheximide protein synthesis inhibition counterscreen; max response, %; hit rate 12% among 300,000; AID 2314; in the data active = max response mostly above about 13%, no sharp cut-off; inactive = mostly below about 14%; also: read at 38.3 µM for the half of the compounds with a filed dose; 0% is about no effect
Shiga toxin inh = Shiga toxin inhibition | Vero cells, Shiga toxin protein synthesis inhibition reporter | inhibition, % at 38.7 µM | hit rate 9.2% among 290,000; in the data active = inhibition mostly above about 28%, no sharp cut-off; inactive = mostly below about 43%; also: 0% is about no effect
LmPK inhibitor = LmPK (Leishmania mexicana) enzyme inhibition; purified LmPK, Kinase-Glo ATP luminescence, 1 h; hit rate 0.37% among 290,000; Q27686; Potency, µM (doses to about 57.5 µM), for inactives: at the highest dose activity change, negative = inhibition, hits mostly inhibitors; also: potency is read from the fitted curve at half-maximal effect; % is scaled to controls: 0 for no effect and ±100 for the full control effect
Target sequence (Q27686 whole entry, looked up): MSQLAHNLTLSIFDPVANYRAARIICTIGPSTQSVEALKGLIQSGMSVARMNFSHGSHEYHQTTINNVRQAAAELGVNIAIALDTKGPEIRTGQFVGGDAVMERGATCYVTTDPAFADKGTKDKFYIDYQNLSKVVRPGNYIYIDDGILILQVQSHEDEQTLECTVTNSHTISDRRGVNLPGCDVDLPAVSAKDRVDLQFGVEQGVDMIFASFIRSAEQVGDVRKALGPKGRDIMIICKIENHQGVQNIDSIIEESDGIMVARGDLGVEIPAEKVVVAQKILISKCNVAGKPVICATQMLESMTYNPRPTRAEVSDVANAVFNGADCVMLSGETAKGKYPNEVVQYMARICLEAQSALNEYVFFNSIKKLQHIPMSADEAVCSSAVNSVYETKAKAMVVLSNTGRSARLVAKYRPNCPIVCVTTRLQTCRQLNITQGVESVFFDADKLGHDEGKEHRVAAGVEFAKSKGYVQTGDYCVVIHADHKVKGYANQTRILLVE
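Kinase-Glo luminescence read after 1 h RT reaction of 0.1 nM LmPK with 0.5 mM PEP and 0.1 mM ADP. Activity scaled between uninhibited and enzyme-free controls.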
Sm TGR inh = S. mansoni TGR enzyme inhibition. Q962Y6. purified TGR, DTNB reduction, TNB absorbance 405 nm. Potency, µM (top dose mostly 114 µM), inactives show at the top dose activity change, negative = inhibition, most hits filed as inhibitors. hit rate 3% among 360,000; also: potency is read from the fitted curve at half-maximal effect; % is scaled to controls: 0 for no effect and ±100 for the full control effect; nearly all actives have a fitted effect of over 60% in size
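Kinetic colorimetric format: TGR-catalysed, NADPH-driven DTNB reduction monitored via TNB absorbance. Enzyme dispensed at 20 nM; compound exposure 15 min at room temperature before reaction start.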
Giardia FBPA inh = Giardia lamblia aldolase inhibition. Potency, µM (titrated, usually from 59.6 µM), inactives show at the top dose activity, negative = inhibition, most hits filed as inhibitors. hit rate 0.71% among 290,000. purified Giardia FBPA. A8B2U2; also: potency is read from the fitted curve at half-maximal effect; % is scaled to controls: 0 for no effect and ±100 for the full control effect; nearly all actives have a fitted effect of over 55% in size
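Giardia FBPA (40 nM reagent) was preincubated 10 min at RT with compound (up to 57.5 uM final), then substrate plus GAPDH/TPI/NAD/arsenate coupling system with diaphorase/resazurin was added; resorufin fluorescence (525/598 nm) was read after 20 min.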
TbPYK inhibitor = blocks Trypanosoma brucei pyruvate kinase; AID 624173; Potency, µM (doses to about 76.8 µM), without a hit: top-dose activity, negative = inhibition, most hits filed as inhibitors; TbPYK enzyme, Kinase-Glo Plus ATP luminescence, 45 min; Q57TT1; hit rate 0.12% among 410,000; also: potency is read from the fitted curve at half-maximal effect; % is scaled to controls: 0 for no effect and ±100 for the full control effect; nearly all actives have a fitted effect of over 50% in size
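T. brucei PYK with substrate was exposed to pin-transferred compounds across a concentration series, then started with 130 uM ADP (final). After 45 min at room temperature, Kinase-Glo Plus luminescence was read, normalized and curve-fitted.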
* hit, by the source's call; ? = inconclusive; . = no result shown; [ ] = remark or other dose. Shown is part of a subset that was picked to be rich in hits. Unless noted, calls follow the shape of the dose curve; as a rule, active = well fitted curve in the direction sought with a large enough effect; inconclusive = small, poorly fitted or top-dose-only effect, or another doubt; inactive = no such curve, though single readings can be large; an effect the other way counts as inactive or inconclusive.

SMILES	CHX counter	Shiga toxin inh	LmPK inhibitor	Sm TGR inh	Giardia FBPA inh	TbPYK inhibitor
Cc1cc2ccccn2c1C(=O)c1cc([N+](=O)[O-])cc([N+](=O)[O-])c1	2	-6	10%	-2%	-6%	-2%
C=CCN1C(=O)c2ccc(C(=O)NCC(=O)Nc3c(C)cc(C)cc3C)cc2C1=O	.	.	.	1%	.	-3%
CCC/C(C)=N/NC(=O)c1ccccc1O	27*	105*	-3%	3%	-1%	-1%
N=c1c2ccccc2nnn1-c1ccc(C(F)(F)F)cc1	40*	76*	1%	-4%	0%	-1%
Cc1cc(N)n2nc(C)c(-c3ccccc3)c2n1	13*	21	3%	3%	-4%	-3%
O=[N+]([O-])c1nn(-c2ccc3c(c2)OCCO3)n(O)c1=NCc1ccccc1Cl	46*	90*	-6%	3%	0%	1%
N=C1/C(=C/c2ccc(OCc3ccccc3F)cc2)C(=O)N=C2SC(CC(=O)N3CCOCC3)=NN12	23*	85*	0%	-14%	7%	4%
CCCc1nnc(NC(=O)C23CC4CC(CC(C4)C2)C3)s1	3	-8	2%	23%	7%	5%
O=C(N/N=C/c1ccc(-c2ccccc2)o1)c1ccccc1O	16	40*	-1%	-7%	7%	-2%
COc1cc(C(c2c(O)nc(SC)[nH]c2=O)c2c(O)nc(SC)[nH]c2=O)cc(OC)c1OC	-3	.	18%	1.8µM*	-13%	-3%
COc1ccc(/C=N/NC(=O)c2ccn[nH]2)cc1Cn1nc(C)c([N+](=O)[O-])c1C	23*	69*	-3%	-7%	4%	-10%
O=C(Oc1ccc(Cl)c2cccnc12)c1cccc([N+](=O)[O-])c1	1	-12	1%	-1%	-17%	-5%
Cc1ccc2c(CN3CC(C)CC(C)C3)cc(=O)oc2c1 (configuration not stated)	-3	-4	3%	89µM*	6%	4%
COc1ccc(NCC(=O)N/N=C/c2ccc3c(c2)OCCO3)cc1	22*	44	-2%	1%	-4%	8%
COCCCN(C(=O)c1ccco1)c1nc(-c2cc(OC)ccc2OC)cs1	-1	9	6%	89µM*	-12%	4%
Cc1ccc(-c2ccc(/C=C3/NC(=O)NC3=O)o2)cc1[N+](=O)[O-]	9	12	2%	-11%	-4%	1%
CSCCC(NC(=O)c1ccccc1)C(=O)N1CCN(C(C)=O)CC1 (configuration not stated)	.	.	.	-8%	.	-4%
COc1ccc(-c2cc(C(=O)Nc3cccc(C(C)=O)c3)no2)cc1OC	.	.	.	0%	.	-3%
CC(Cl)OC(=O)Nc1cccc2cccnc12 (configuration not stated)	1	-13	.	.	.	.
CC(=O)c1c(C)[nH]c(C(=O)OCC(=O)NCc2cccs2)c1C	.	.	.	-2%	.	3%
CN(C)c1ccc(-c2ccccc2)nn1	32*	94*	25µM*	4%	0%	-18%
Cc1cccnc1NC(=O)c1ccc([N+](=O)[O-])o1	1	2	3%	-28%	-14%	2%
O=C(Cc1n[nH]c(=O)c2ccccc12)NC(c1ccccc1)c1ccccc1	16*	39	9%	11%	0%	13%
CC(=O)OCc1nc2ccccc2s1	29*	92*	1%	-8%	1%	1%
COc1ccc(CCN(C)C(=O)c2ccc(C)c(S(=O)(=O)N3CCCCC3)c2)cc1OC	.	.	.	-3%	.	-12%
SMILES	CHX counter	Shiga toxin inh	LmPK inhibitor	Sm TGR inh	Giardia FBPA inh	TbPYK inhibitor
Cc1ccc(-c2nnnn2C2C/C(=N\NC(N)=S)C3OCC2O3)cc1 (configuration not stated)	20*	39	1%	-29%	-25%	-17%
CN(C)C(CNC(=O)c1cccc(S(=O)(=O)N2CC3(C)CC2CC(C)(C)C3)c1)c1ccco1 (configuration not stated)	1	-3	-4%	25µM*	3%	1%
CC1(C)CC(=O)C(C=Nc2ccc(O)cc2)=C(O)C1	18*	36*	-3%	5%	-15%	4%
COc1ccc(CNC(=O)Cn2c(=O)n3nc(-c4ccc(OC)cc4)nc3c3ccccc32)cc1	.	.	.	13%	.	3%
COc1ccc([C@H]2C[C@H](O)[C@@H](n3cc(-c4ccc(F)cc4)nn3)CN2CC2CCCCC2)cc1	.	.	.	.	.	8%
Cc1cnc(C(=O)O)c[n+]1[O-]	-3	-4	.	.	-14%	2%
Cc1cc(O)ccc1Nc1nc(-c2cccs2)cs1	36*	69*	?	5%	-2%	6%
C[C@H]1CN(S(=O)C(C)(C)C)[C@H](CCO)/C1=C\c1ccccc1 (some centres not stated)	.	.	.	.	.	-3%
C=CCOc1c(CNc2ccc(C(=O)O)cc2)cccc1OCC	31*	36*	0%	-15%	19%	1%
COc1ccc(-c2nc(C)c(CCNC(=O)C(=O)Nc3cccc(F)c3)s2)cc1OC	.	.	.	3%	.	-2%
CCc1ccc(-c2nc(CS(=O)CC(=O)NCc3ccccc3)c(C)o2)cc1 (configuration not stated)	13	-13	-4%	8.9µM*	.	-5%
CC(=O)c1ccc(N2CCN(C(=O)c3ccc(NC(=O)C4CCCO4)cc3)CC2)cc1 (configuration not stated)	14*	24	-3%	1%	1%	0%
Cc1nn(C(C)C(=O)NCCN2CCCC2)c(=O)c2c1sc1ccccc12 (configuration not stated)	-9	-10	-17%	-8%	.	-5%
COCCN(CCOC)S(=O)(=O)c1ccc(C(=O)Nc2nnc(C3CC3)o2)cc1	-3	-1	0%	0%	-1%	6%
CCCCOc1ccc(-c2cnc3ccccc3n2)cc1	45*	60*	?	-4%	1%	-10%
Cn1nc(-c2ccccc2)cc1NC(=O)Nc1ccccc1F	36*	57	1%	10%	-1%	2%
Cc1nnc(NC(=O)C2(c3ccccc3)CCOCC2)s1	-5	-5	-7%	1%	2%	-2%
O=C(Cn1nc(-c2ccccc2)oc1=O)OCC(=O)c1ccccc1	.	.	.	.	.	5%
Cc1nc2c(C(=O)NC(C)c3ccccc3)cnn2c(C)c1Cc1ccccc1 (configuration not stated)	.	.	.	10%	.	-8%
CC1(c2ccc3noc(-c4ccccc4)c3c2)OCCO1	-1	30	3%	-1%	-3%	-1%
Cc1cccc(OCC(=O)N(C)CC(=O)Nc2cccc(F)c2)c1C	.	.	.	-10%	.	5%
S=C(NCc1ccc(Cl)cc1)Nc1ccc(Cl)cc1Cl	1	-7	1%	-16%	-6%	-7%
COc1ccc(CNC(=O)Cc2c(C)c3cc4c(C)coc4cc3oc2=O)cc1	.	.	.	-3%	.	2%
